# Inconclusive results are not listed. Activity calls are given as the source filed them. The call rests on the fitted dose curve; in most records, active means well fitted cell-killing curve with a large enough effect; inconclusive means small, poorly fitted or top-dose-only effect, or effect the other way; inactive means flat fitted curve, though single readings scatter. Where a SMILES comes first, the peptide text is derived from it.
# Test system: PA-1
# Assay: Primary qHTS to identify gynecologic anti-cancer compounds using libraries of approved drugs and bioactive compounds (AID 1345084); further: nearly all actives have a fitted effect of over 55% in size
# Conditions: Gynecologic cancer cell panel viability, ATPlite luminescence, 48 h; series mostly up to 57.5 µM; activity change, negative = cytotoxicity: at the top concentration
# Procedure, shortened: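 Measured: luminescence after ATPlite addition (15 min, RT). Exposure: 48 h, 37 C, 5% CO2.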
# On the % scale 0 is the no-effect control and ±100 the full control effect.
row,SMILES,"activity change, negative = cytotoxicity"
1,O=C(O)CC/C=C\C[C@H]1CO[C@@H](c2ccccc2Cl)O[C@H]1c1ccccc1O,13.1% (inactive)
2,CC1=CC2=C(C)C(=O)C(C)(O)C(O)C2CO1 (centres undefined),-1.78% (inactive)
3,O=C(/C=C/c1ccccc1)OC[C@H]1O[C@@H](OC(=O)c2cc(O)c(O)c(O)c2)[C@H](O)[C@@H](O)[C@@H]1O,-0.601% [at 25.3 µM] (inactive)
4,CCC/C=C1\OC(=O)C2=C1CCC(O)C2O (centres undefined),4.89% (inactive)
5,C=C(CCO)C(=O)OCC1OCC(OC(=O)C(=C)CCO[C@@H]2O[C@H](CO)[C@@H](O)[C@H](O)[C@H]2O)C(O)C1O (some centres undefined),5.35% [at 25.3 µM] (inactive)
6,COc1ccc(/C=C/C(N)=O)cc1OC,-3.71% (inactive)
7,Cc1nnc(-c2sc(NC(=O)[C@H](C(C)C)n3c(=O)[nH]c4ccccc4c3=O)nc2C)o1,17.5% (inactive)
8,CNC(C)C(=O)NC(C(=O)N1CCCC1C(=O)Nc1cccc2ncccc12)C(C)C (centres undefined),1.24% (inactive)
9,C=CC1(C)CC=C2C(CCC3C(C)(C(=O)O)CCCC23C)C1 (centres undefined),10.5% (inactive)
10,O=C(OCc1ccccc1O[C@@H]1O[C@H](CO)[C@@H](O)[C@H](O)[C@H]1O)C1(O)C=CCCC1O (some centres undefined),0.221% [at 25.3 µM] (inactive)
11,CC/C=C/C(O)C(O)C1=C(C)C(=O)C2(O1)C(=O)NC(OC)(C(=O)c1ccccc1)C2O (centres undefined),6.69% [at 25.3 µM] (inactive)
12,N[C@@H](CCNCc1ccc(Cl)cc1)C(=O)N1CCCCC1,2.15% (inactive)
13,OC[C@@]1(O)CO[C@H](OC[C@H]2O[C@@H](OC(CCCCc3ccc(O)cc3)CCc3ccc(O)cc3)[C@H](O)[C@@H](O)[C@@H]2O)[C@@H]1O (some centres undefined),-2.94% [at 25.3 µM] (inactive)
14,CSCC[C@H](NC(=O)[C@H](CO)NC(=O)[C@H](CCC(=O)O)NC(C)=O)C(=O)N[C@H](C=O)CC(=O)O (Ac-ESMD-aldehyde),-0.0533% [at 11.6 µM] (inactive)

# From PubChem BioAssay (NCATS)
